Measurements: PubChem BioAssay (NCI)
Compounds without any hit were thinned out: in the full panel of roughly 83,000, 20% have a hit.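 Interpretation: 100, growth as untreated; towards 0, rising growth inhibition; 0, no net growth; 0 to -100, cell death. Compounds scoring below 10 were considered active.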 Calls of active or inactive are those of the source.

Experiments:
Assay in all cases: NCI-60 one-dose screen, 48 h (100 = growth as untreated, 0 = no growth, -100 = all killed)
HCT-15 colon = tested on: HCT-15 colon
HT29 colon = tested on: HT29 colon
SNB-75 CNS = tested on: SNB-75 CNS
SNB-19 CNS = tested on: SNB-19 CNS
U251 CNS = settings: 10 µM unless noted
PC-3 prostate = settings: 10 µM unless noted
SK-MEL-5 melanoma = tested on: SK-MEL-5 melanoma
UACC-62 melanoma = tested on: UACC-62 melanoma
LOX IMVI melanoma = tested on: LOX IMVI melanoma
SK-MEL-28 melanoma = tested on: SK-MEL-28 melanoma
SK-MEL-2 melanoma = tested on: SK-MEL-2 melanoma
EKVX NSCLC = tested on: EKVX NSCLC
SN12C renal = tested on: SN12C renal
UO-31 renal = tested on: UO-31 renal
TK-10 renal = tested on: TK-10 renal
ACHN renal = tested on: ACHN renal
CAKI-1 renal = tested on: CAKI-1 renal
A498 renal = tested on: A498 renal
CCRF-CEM leukemia = tested on: CCRF-CEM leukemia
MOLT-4 leukemia = settings: 10 µM unless noted

Measured: growth

CCCCNC(=S)Nc1ccc(OCc2nc3ccc(Cl)cc3[nH]2)cc1
active: LOX IMVI melanoma; 10 µM unless noted -29.8% | SK-MEL-2 melanoma; 10 µM unless noted 7.47% | UO-31 renal; 10 µM unless noted 5.99% | ACHN renal; 10 µM unless noted 5.02% | CCRF-CEM leukemia; 10 µM unless noted 7.96%
inactive: HCT-15 colon; 10 µM unless noted 14.5% | HT29 colon; 10 µM unless noted 28.4% | SNB-75 CNS; 10 µM unless noted 26.4% | SNB-19 CNS; 10 µM unless noted 53% | U251 CNS 23.7% | PC-3 prostate 35.4% | SK-MEL-5 melanoma; 10 µM unless noted 42.5% | UACC-62 melanoma; 10 µM unless noted 29.9% | SK-MEL-28 melanoma; 10 µM unless noted 45.5% | EKVX NSCLC; 10 µM unless noted 28.9% | SN12C renal; 10 µM unless noted 19.2% | TK-10 renal; 10 µM unless noted 36.6% | CAKI-1 renal; 10 µM unless noted 21.6% | A498 renal; 10 µM unless noted 90%

C/C(=N\Nc1ccc(C(=O)O)cc1)c1cnn(-c2cc(=O)[nH]c3ccc(C)cc23)c1C
inactive: HCT-15 colon; 10 µM unless noted 97.4% | HT29 colon; 10 µM unless noted 100% | SNB-75 CNS; 10 µM unless noted 91.9% | SNB-19 CNS; 10 µM unless noted 97.5% | U251 CNS 102% | PC-3 prostate 88.8% | SK-MEL-5 melanoma; 10 µM unless noted 97.9% | UACC-62 melanoma; 10 µM unless noted 91.5% | LOX IMVI melanoma; 10 µM unless noted 94.9% | SK-MEL-28 melanoma; 10 µM unless noted 107% | SK-MEL-2 melanoma; 10 µM unless noted 106% | EKVX NSCLC; 10 µM unless noted 93% | SN12C renal; 10 µM unless noted 92.6% | UO-31 renal; 10 µM unless noted 67.9% | TK-10 renal; 10 µM unless noted 104% | ACHN renal; 10 µM unless noted 99.4% | CAKI-1 renal; 10 µM unless noted 89.7% | A498 renal; 10 µM unless noted 108% | CCRF-CEM leukemia; 10 µM unless noted 93% | MOLT-4 leukemia 97.8%

Cc1nn(-c2ccccc2)c2nc(C)n(CC(=O)N/N=C/c3cccc([N+](=O)[O-])c3)c(=O)c12
inactive: HCT-15 colon; 10 µM unless noted 96.2% | HT29 colon; 10 µM unless noted 102% | SNB-75 CNS; 10 µM unless noted 79.5% | SNB-19 CNS; 10 µM unless noted 77% | U251 CNS 98.3% | PC-3 prostate 80.1% | SK-MEL-5 melanoma; 10 µM unless noted 97.6% | UACC-62 melanoma; 10 µM unless noted 81.3% | LOX IMVI melanoma; 10 µM unless noted 88.8% | SK-MEL-28 melanoma; 10 µM unless noted 106% | SK-MEL-2 melanoma; 10 µM unless noted 101% | EKVX NSCLC; 10 µM unless noted 76.8% | SN12C renal; 10 µM unless noted 89.1% | UO-31 renal; 10 µM unless noted 69.7% | TK-10 renal; 10 µM unless noted 103% | ACHN renal; 10 µM unless noted 104% | CAKI-1 renal; 10 µM unless noted 88% | A498 renal; 10 µM unless noted 95.8% | CCRF-CEM leukemia; 10 µM unless noted 85.1%

O=C1NC(=NC23CC4CC(CC(C4)C2)C3)N/C1=C\c1ccc2ncccc2c1
inactive: UACC-62 melanoma; 10 µM unless noted 23.6% | UO-31 renal; 10 µM unless noted 14.7%
active: HCT-15 colon; 10 µM unless noted -12% | HT29 colon; 10 µM unless noted 1.49% | SNB-75 CNS; 10 µM unless noted -66.3% | SNB-19 CNS; 10 µM unless noted 5.85% | U251 CNS -63.7% | PC-3 prostate -48.1% | SK-MEL-5 melanoma; 10 µM unless noted -9.19% | LOX IMVI melanoma; 10 µM unless noted -76.9% | SK-MEL-28 melanoma; 10 µM unless noted -3.01% | SK-MEL-2 melanoma; 10 µM unless noted -5.99% | EKVX NSCLC; 10 µM unless noted 9.7% | SN12C renal; 10 µM unless noted -2.27% | TK-10 renal; 10 µM unless noted -22.9% | ACHN renal; 10 µM unless noted 4.48% | CAKI-1 renal; 10 µM unless noted -61.1% | A498 renal; 10 µM unless noted -31% | CCRF-CEM leukemia; 10 µM unless noted -15%

CC/C(=C(\c1ccc(O)cc1)c1ccc(OCCN(C)C(=O)CCOCCNC(=O)c2ccc3c(c2)CN([C@@H]2CCC(=O)NC2=O)C3=O)cc1)c1ccccc1
inactive: HCT-15 colon; 1 µM 110% | HCT-15 colon; 10 µM 103% | HT29 colon; 1 µM 95% | HT29 colon; 10 µM 89% | SNB-75 CNS; 1 µM 59% | SNB-75 CNS; 10 µM 64.2% | SNB-19 CNS; 1 µM 92.7% | SNB-19 CNS; 10 µM 90.1% | SK-MEL-5 melanoma; 1 µM 95.4% | SK-MEL-5 melanoma; 10 µM 87.9% | UACC-62 melanoma; 1 µM 95.9% | UACC-62 melanoma; 10 µM 95% | LOX IMVI melanoma; 1 µM 104% | LOX IMVI melanoma; 10 µM 94.4% | SK-MEL-28 melanoma; 1 µM 102% | SK-MEL-28 melanoma; 10 µM 102% | SK-MEL-2 melanoma; 1 µM 103% | SK-MEL-2 melanoma; 10 µM 101% | EKVX NSCLC; 1 µM 100% | EKVX NSCLC; 10 µM 89.1% | SN12C renal; 1 µM 91.3% | SN12C renal; 10 µM 95.7% | UO-31 renal; 1 µM 91.9% | UO-31 renal; 10 µM 89.9% | TK-10 renal; 1 µM 99% | TK-10 renal; 10 µM 88.5% | ACHN renal; 1 µM 103% | ACHN renal; 10 µM 106% | CAKI-1 renal; 1 µM 101% | CAKI-1 renal; 10 µM 94.5% | A498 renal; 1 µM 93.3% | A498 renal; 10 µM 89.6% | CCRF-CEM leukemia; 1 µM 24.5% | CCRF-CEM leukemia; 10 µM 26.1%

COc1nc(N)ncc1-c1ccc2ncnc(N3CCc4cc(F)c(Cl)cc43)c2c1
inactive: HCT-15 colon; 10 µM unless noted 23.7% | HT29 colon; 10 µM unless noted 36.7% | PC-3 prostate 66.3% | SK-MEL-5 melanoma; 10 µM unless noted 57.5% | UACC-62 melanoma; 10 µM unless noted 50% | LOX IMVI melanoma; 10 µM unless noted 14.5% | SK-MEL-28 melanoma; 10 µM unless noted 31.3% | SK-MEL-2 melanoma; 10 µM unless noted 25.7% | EKVX NSCLC; 10 µM unless noted 24.2% | CCRF-CEM leukemia; 10 µM unless noted 61.6%
active: SNB-75 CNS; 10 µM unless noted -52.7% | SNB-19 CNS; 10 µM unless noted 1.32% | U251 CNS -44.9% | SN12C renal; 10 µM unless noted -40.9% | UO-31 renal; 10 µM unless noted -32.4% | TK-10 renal; 10 µM unless noted -50% | ACHN renal; 10 µM unless noted -84.7% | CAKI-1 renal; 10 µM unless noted 4.22% | A498 renal; 10 µM unless noted -15.6%
